Calls of active or inactive are those of the source. How the source made its calls: active means hit-call score of the fitted dose curve at least 0.9, where 1 is the maximum; inactive means score below 0.9.
Test: CEETOX_H295R_ESTRONE: CeeTox H295R High-throughput Steroidogenesis Assay for Estrone (AID 2283441);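 further: estrone secreted into medium measured by LC-MS/MS after dansyl derivatization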;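 on AC50: human adrenal H295R cells prestimulated with forskolin for two days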
Conditions: actives raise or lower the signal
Description: CEETOX_H295R is a cell-based, multiplexed-readout assay that uses H295R, a human adrenal gland cell line, with measurements taken at 48 hours after chemical dosing in a 96-well plate.CEETOX_H295R_ESTRONE is one of 23 assay component(s) measured or calculated from the CEETOX_H295R assay. It is designed to make measurements of hormone induction, a form of inducible reporter, as detected with absorbance signals by HPLC-MS-MS technology.Data from the assay component CEETOX_H295R_ESTRONE was analyzed into 1 assay endpoint. This assay endpoint, CEETOX_H295R_ESTRONE, was analyzed with bidirectional fitting relative to DMSO as the negative control and baseline of activity. Using a type of inducible reporter, gain or loss-of-signal activity using HPLC-MS-MS was used to understand synthesis of Estrone in H295R cell line at 48hr of chemical exposure. To generalize the intended target to other relatable targets, this assay endpoint is annotated to the steroid hormone intended target family, where the subfamily is estrogens.
Cell culture and media preparation procedures were conducted in accordance with OECD Test No. 456 guidelines, with minor modifications. H295R cells (ATCC CRL-2128) were expanded for 5 passages and frozen in batches in liquid nitrogen. Prior to the steroidogenesis assay, H295R cells were thawed and passed at least 4 times. The maximum passage was 10. […] After seeding cells into 96-well plates at 50-60% confluency, cells were allowed to adhere overnight. Prior to chemical testing, culture medium was replaced with 175 uL medium containing 10 uM forskolin to stimulate steroidogenesis for 48 hours. Following prestimulation, forskolin medium was replaced with medium containing test chemical solubilized in DMSO (ensuring a final concentration of 0.1% DMSO). Test chemicals were incubated for 48 hours, then the medium was removed and split into 2 vials containing approximately 75uL each, and stored at -80 C prior to hormone analysis. For steroid quantification, media samples were shipped to OpAns, LLC (Durham, NC) on dry ice, and samples were thawed to room temperature prior to liquid-liquid extraction. Steroid hormones were extracted from media samples using methyl tertbutyl ether (MTBE). An extra derivatization with dansyl chloride was included for estrogen (estrone and estradiol) detection only. Steroid hormones were separated by HPLC, eluted using a reverse phase C18 gradient with electrospray positive ionization, followed by quantification by tandem mass spectrometry (MS/MS). Data were acquired on a MassHunter Workstation Acquisition version B03.01 (Agilent Technologies, Inc.) and processed using MassHunter Quantitative Analysis for QQQ. Accuracy was determined for each hormone analyte from 3 standards to determine upper and lower limits of quantification (ULOQ and LLOQ, respectively) using a 7-point standard curve. Precision and accuracy of the extraction and quantification methods were calculated as the percent relative standard deviation (%RSD) of the spiked standards and percent spiked standard recovered, respectively. The goal was to achieve 100% accuracy (i.e., recover all spiked-in standard at quantification with minimal loss during run time) and good precision (i.e., have %RSD <15% to ensure reproducibility). Test medium was removed following chemical exposure, and cell viability was evaluated in the same wells by MTT. MTT procedures were as follows: after removal of test medium, 500 uL of 0.5 mg/ml of 3-[4,5-dimethylthiazol-2-y]2,5-diphenyltetrazoliumbromide solution was added to the cells. Following a 4-hour incubation at 37 C and 5% CO2 to allow formazan-crystal formation, the MTT solution was removed and blue formazan salt crystals were solubilized using 500uL anhydrous isopropanol with shaking for 20 minutes. Absorbance was read at 570 and 650nm using a Packard Fusion microplate reader. Background correction of absorbance units was used to determine percent change relative to controls. […] […]

Compound | outcome | AC50
CCCCCCCC1CCC(=O)O1 (stereo not given) | inactive | 
COc1cc2c(c(OC)c1OC)-c1ccc(OC)c(=O)cc1[C@@H](NC(C)=O)CC2 | inactive | 
CCCOc1ccc(S(=O)(=O)N2CCN(CC)CC2)cc1-c1nc2c(CC)n(Cc3ccccn3)nc2c(=O)[nH]1 | inactive | 
CCN(CC)C(=S)SSC(=S)N(CC)CC | inactive | 
CCOc1ccc2[nH]cc(C(=O)NCc3ccccc3)c(=O)c2n1 | inactive | 
C[C@@H](Oc1ccc(CNC(=O)c2cccnc2Oc2ccc3c(c2)OCO3)c(F)c1)C(=O)O |  | 128 nM (active)
CCCCC(CC)C(=O)OCCOCCOCCOC(=O)C(CC)CCCC (stereo not given) | inactive | 
CC(C)c1nnc2ccc(-c3ocnc3-c3cc(F)ccc3F)cn12 | inactive | 
CCn1nc(C)c2c1C(=O)NCC(c1ccc(O)cc1)=N2 |  | 185 nM (active)
CCCCCCCCCCCCCCO | inactive | 
OCc1c[nH]c2ccccc12 | inactive | 
C=CCc1cc(S(=O)(=O)c2ccc(O)c(CC=C)c2)ccc1O | inactive | 
c1ccc2c(c1)-c1cccc3c1c-2cc1ccccc13 | inactive | 
Cc1ncc([C@@H](CCCCCCc2ccc3c(n2)NCCC3)CC(=O)O)cn1 | inactive | 
CC[C@H](C)C(=O)O[C@H]1C[C@H](O)C=C2C=C[C@H](C)[C@H](CC[C@@H](O)C[C@@H](O)CC(=O)O)[C@H]21 | inactive | 
